Calls of active or inactive are those of the source. The calls were made as follows: active = hit-call score of the fitted dose curve at least 0.9, where 1 is the maximum; inactive = score below 0.9.
What was measured:
[1] = read-out: Interleukin-1 alpha (IL1a), IL1A (gene 3552); assay: BSK_KF3CT_IL1a: BioMAP Diversity Plus: KF3CT Assay for Interleukin-1 alpha (IL1a) Biomarker Activity (AID 2283070); conditions: primary human keratinocytes with fibroblasts; actives raise or lower the signal
Procedure, shortened: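 Chemicals were dosed onto co-cultured human keratinocytes and foreskin fibroblasts, IL-1a was quantified by ELISA at 24 h, and activity was fitted in both directions relative to DMSO controls.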

[2] = read-out: TIMP metallopeptidase inhibitor 2 (TIMP2), TIMP2 (gene 7077); assay: BSK_KF3CT_TIMP2: BioMAP Diversity Plus: KF3CT Assay for TIMP metallopeptidase inhibitor 2 (TIMP2) Biomarker Activity (AID 2283071); conditions: primary human keratinocytes with fibroblasts; actives raise or lower the signal
Procedure, shortened: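 Cells: human keratinocytes co-cultured with foreskin fibroblasts. Treat with chemical, 24 h. Measure TIMP-2 by ELISA; fit curves bidirectionally vs DMSO baseline.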

[3] = read-out: C-C motif chemokine 2 (Homo sapiens) (UniProt P13500); assay: BSK_KF3CT_MCP1: BioMAP Diversity Plus: KF3CT Assay for Monocyte Chemoattractant Protein 1 (MCP1/CCL2) Biomarker Activity (AID 2283073); conditions: primary human keratinocytes with fibroblasts; actives raise or lower the signal
Procedure, shortened: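 ELISA read-out of MCP-1, 24 h post-dose, in primary human skin keratinocytes co-cultured with fibroblasts. Parallel SRB staining monitors cytotoxicity; changes fitted both directions relative to DMSO.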

[4] = read-out: Matrix Metallopeptidase 9 (MMP9), MMP9 (gene 4318); assay: BSK_KF3CT_MMP9: BioMAP Diversity Plus: KF3CT Assay for Matrix Metallopeptidase 9 (MMP9) Biomarker Activity (AID 2283074); conditions: primary human keratinocytes with fibroblasts; actives raise or lower the signal;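 as to AC50: MMP9 protein level quantified by ELISA in the co-culture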
Procedure, shortened: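 Human keratinocyte/foreskin fibroblast co-culture; compound added; 24 h; MMP-9 by ELISA; bidirectional fit vs DMSO baseline.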

[5] = read-out: urokinase plasminogen activator (uPA), PLAU (gene 5328); assay: BSK_KF3CT_uPA: BioMAP Diversity Plus: KF3CT Assay for urokinase plasminogen activator (uPA) Biomarker Activity (AID 2283075); conditions: primary human keratinocytes with fibroblasts; actives raise or lower the signal
Procedure, shortened: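 ELISA readout of uPA, analyzed for signal gain or loss relative to DMSO, from a human primary keratinocyte–foreskin fibroblast co-culture measured 24 h after chemical treatment.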

CD40, CD40 (gene 958) [6] = assay: BSK_LPS_CD40: BioMAP Diversity Plus: LPS Assay for CD40 Biomarker Activity (AID 2283076); conditions: primary human HUVEC with PBMC; actives raise or lower the signal
Procedure, shortened: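 In the LPS system of human endothelial cells with peripheral blood mononuclear cells, CD40 levels were read by ELISA 24 h post-treatment. Signal changes in either direction were fitted against the DMSO baseline, with parallel SRB protein staining.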

[7] = read-out: E-selectin (Homo sapiens) (UniProt P16581); assay: BSK_LPS_Eselectin: BioMAP Diversity Plus: LPS Assay for Eselectin Biomarker Activity (AID 2283077); conditions: primary human HUVEC with PBMC; actives raise or lower the signal
Procedure, shortened: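 E-selectin ELISA on LPS-stimulated endothelial cell/PBMC co-cultures, read 24 h post-treatment; gains and losses fitted against DMSO. Parallel SRB staining (0.1% SRB after 10% TCA fixation, 560 nm) flags overt cytotoxicity.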

[8] = read-out: Interleukin-8 (IL8), CXCL8 (gene 3576); assay: BSK_LPS_IL8: BioMAP Diversity Plus: LPS Assay for Interleukin-8 (IL8) Biomarker Activity (AID 2283078); conditions: primary human HUVEC with PBMC; actives raise or lower the signal
Procedure, shortened: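 ELISA read-out of IL-8 after 24 h chemical treatment of LPS-activated endothelial/PBMC human primary co-cultures. Changes either up or down relative to DMSO; overt cytotoxicity checked by sulforhodamine B staining in parallel wells.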

[9] = BSK_LPS_SRB: Viability Assessment in the BioMAP Diversity Plus: LPS Assay (AID 2283079); conditions: primary human HUVEC with PBMC;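 also: total protein by sulforhodamine B absorbance as a cytotoxicity measure; measured one day after compound addition; fitted in both directions against DMSO so loss or gain of signal counts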
Procedure, shortened: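 SRB viability endpoint: cells fixed with 10% TCA, stained with 0.1% SRB, read at 560 nm, 24 h post-dose. HUVEC/PBMC co-culture; signal change in either direction scored relative to DMSO.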

[10] = read-out: Interleukin-1 alpha (IL1a), IL1A (gene 3552); assay: BSK_LPS_IL1a: BioMAP Diversity Plus: LPS Assay for Interleukin-1 alpha (IL1a) Biomarker Activity (AID 2283080); conditions: primary human HUVEC with PBMC; actives raise or lower the signal
Procedure, shortened: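 Readout is IL-1a level by ELISA, 24 h post-dose, fitted as gain or loss relative to DMSO. System: LPS-activated human primary co-culture of vascular endothelium and peripheral blood mononuclear cells, with parallel SRB total-protein cytotoxicity.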

[11] = read-out: Monocyte Chemoattractant Protein-1 (MCP1), CCL2 (gene 6347); assay: BSK_LPS_MCP1: BioMAP Diversity Plus: LPS Assay for Monocyte Chemoattractant Protein-1 (MCP1) Biomarker Activity (AID 2283081); conditions: primary human HUVEC with PBMC; actives raise or lower the signal;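 as to AC50: secreted MCP-1 protein quantified by ELISA in culture supernatant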
Procedure, shortened: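 Secreted MCP-1 read by ELISA at 24 h post-dosing in an LPS-activated co-culture of endothelial cells with peripheral blood mononuclear cells. Fits run in both directions, DMSO as baseline; parallel SRB staining tracks overt cytotoxicity.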

[12] = BSK_LPS_PGE2: BioMAP Diversity Plus: LPS Assay for Prostaglandin E2 (PGE2) Biomarker Activity (AID 2283082); conditions: primary human HUVEC with PBMC; actives raise or lower the signal;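 as to AC50: secreted prostaglandin E2 measured by ELISA in LPS-stimulated co-culture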
Procedure, shortened: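 LPS-activated HUVEC/PBMC co-culture; cmpd dosed, 24 h; PGE2 by ELISA; bidirectional fit vs DMSO; SRB (0.1%, TCA-fixed, 560 nm) in parallel plates for overt cytotox.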

[13] = read-out: Macrophage colony-stimulating factor (MCSF), CSF1 (gene 1435); assay: BSK_LPS_MCSF: BioMAP Diversity Plus: LPS Assay for Macrophage colony-stimulating factor (MCSF) Biomarker Activity (AID 2283083); conditions: primary human HUVEC with PBMC; actives raise or lower the signal
Procedure, shortened: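 Bidirectional fitting against DMSO was applied to M-CSF levels read by ELISA at 24 h post-dose. The system pairs human umbilical vein endothelium with peripheral blood mononuclear cells; parallel SRB staining tracked cytotoxicity.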

[14] = read-out: Tissue Factor, F3 (gene 2152); assay: BSK_LPS_TissueFactor: BioMAP Diversity Plus: LPS Assay for Tissue Factor Biomarker Activity (AID 2283084); conditions: primary human HUVEC with PBMC; actives raise or lower the signal
Procedure, shortened: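 Compound was added to an endothelial cell/PBMC co-culture, and after 24 h tissue factor (CD142) was read by ELISA. Gain or loss of signal was fitted against a DMSO baseline, and parallel SRB staining (560 nm) tracked overt cytotoxicity.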

[15] = read-out: Tumor necrosis factor (Homo sapiens) (UniProt P01375); assay: BSK_LPS_TNFa: BioMAP Diversity Plus: LPS Assay for Tumour Necrosis Factor alpha (TNFa) Biomarker Activity (AID 2283085); conditions: primary human HUVEC with PBMC; actives raise or lower the signal;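 as to AC50: TNFa protein level quantified by ELISA in the co-culture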
Procedure, shortened: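 Read-out is ELISA of TNFa in primary human endothelial cell–PBMC co-cultures at 24 h after compound. Activity in either direction was fitted against DMSO.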

[16] = read-out: Vascular cell adhesion molecule 1 (VCAM1), VCAM1 (gene 7412); assay: BSK_LPS_VCAM1: BioMAP Diversity Plus: LPS Assay for Vascular cell adhesion molecule 1 (VCAM1) Biomarker Activity (AID 2283086); conditions: primary human HUVEC with PBMC; actives raise or lower the signal
Procedure, shortened: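 HUVEC + PBMC co-culture, LPS system; compound 24 h; VCAM-1 by ELISA; bidirectional fit vs DMSO control; parallel SRB (0.1%, TCA-fixed, 560 nm) for cytotoxicity.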

CD38, CD38 (gene 952) = assay: BSK_SAg_CD38: BioMAP Diversity Plus: SAg Assay for CD38 Biomarker Activity (AID 2283087); conditions: primary human HUVEC with PBMC; actives raise or lower the signal
Procedure, shortened: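 Human HUVEC plus PBMC co-culture stimulated with superantigen; CD38 measured by ELISA 24 h after chemical dosing. Fluorescence read-out, bidirectional fit against DMSO; cytotoxicity tracked in parallel by SRB and Alamar Blue.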

CD40, CD40 (gene 958) [17] = assay: BSK_SAg_CD40: BioMAP Diversity Plus: SAg Assay for CD40 Biomarker Activity (AID 2283088); conditions: primary human HUVEC with PBMC; actives raise or lower the signal
Procedure, shortened: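 CD40 is measured by fluorescence ELISA in an endothelial/PBMC primary human co-culture at 24 h post-dose. Fitting is bidirectional, DMSO baseline. Parallel SRB staining (560 nm) flags cytotoxicity.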

CD69, CD69 (gene 969) = assay: BSK_SAg_CD69: BioMAP Diversity Plus: SAg Assay for CD69 Biomarker Activity (AID 2283089); conditions: primary human HUVEC with PBMC; actives raise or lower the signal;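 as to AC50: cell surface CD69 protein quantified by ELISA with fluorescence detection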
Procedure, shortened: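 Values derive from bidirectional fitting relative to DMSO vehicle. Cells: umbilical vein endothelium plus peripheral blood mononuclear cells, treated 24 h before fluorescent ELISA for CD69.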

Measured: AC50

Tumor necrosis factor (Homo sapiens), sequence (P01375 whole entry, looked up): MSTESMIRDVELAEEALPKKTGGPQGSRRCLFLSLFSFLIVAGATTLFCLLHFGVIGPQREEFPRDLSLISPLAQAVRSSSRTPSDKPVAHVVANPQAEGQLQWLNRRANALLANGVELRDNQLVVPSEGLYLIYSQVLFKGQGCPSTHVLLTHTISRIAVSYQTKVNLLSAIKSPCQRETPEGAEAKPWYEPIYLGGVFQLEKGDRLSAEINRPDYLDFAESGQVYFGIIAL
E-selectin (Homo sapiens), sequence (P16581 whole entry, looked up): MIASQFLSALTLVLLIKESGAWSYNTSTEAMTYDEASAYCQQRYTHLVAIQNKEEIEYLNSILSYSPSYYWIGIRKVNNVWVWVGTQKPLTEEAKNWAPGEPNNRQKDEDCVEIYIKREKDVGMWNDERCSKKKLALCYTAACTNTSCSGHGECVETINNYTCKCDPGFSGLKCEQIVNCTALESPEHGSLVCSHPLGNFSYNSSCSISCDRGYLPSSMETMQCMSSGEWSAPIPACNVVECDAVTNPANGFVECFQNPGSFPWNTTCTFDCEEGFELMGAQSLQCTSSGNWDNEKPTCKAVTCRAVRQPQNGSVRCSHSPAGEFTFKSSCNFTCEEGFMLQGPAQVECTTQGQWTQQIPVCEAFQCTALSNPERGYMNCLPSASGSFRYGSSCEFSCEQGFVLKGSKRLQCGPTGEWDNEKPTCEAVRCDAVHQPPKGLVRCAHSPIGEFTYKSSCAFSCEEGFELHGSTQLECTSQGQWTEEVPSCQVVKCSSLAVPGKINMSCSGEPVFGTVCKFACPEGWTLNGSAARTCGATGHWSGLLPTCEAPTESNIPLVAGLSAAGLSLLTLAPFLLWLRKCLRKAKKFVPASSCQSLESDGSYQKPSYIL

CCOc1cc(Oc2ccc(C(F)(F)F)cc2Cl)ccc1[N+](=O)[O-]
active: [1] 6.07 µM | [8] 11 µM | [9] 9.65 µM | [13] 5.45 µM | CD38, CD38 (gene 952) 8.23 µM
inactive: all other assays above

CCNc1nc(Cl)nc(NC(C)C)n1
active: [15] 6.09 µM
inactive: all other assays above

COC(=O)c1ccccc1C(=O)OC
inactive: all assays above

Fc1ccc(Oc2ccnc3cc(Cl)cc(Cl)c23)cc1
active: [4] 12.9 µM | CD40, CD40 (gene 958) [6] 22.8 µM | [7] 34.4 µM | [8] 28.8 µM | [9] 24 µM | [10] 14.6 µM | [11] 29.5 µM | [12] 8.77 µM | [13] 18.7 µM | [14] 32.3 µM | [15] 20 µM | [16] 23.2 µM | CD38, CD38 (gene 952) 25.1 µM | CD69, CD69 (gene 969) 14.9 µM
inactive: [1] | [2] | [3] | [5]

— PubChem BioAssay (EPA / NIEHS)
